The values that follow come from PubChem BioAssay (NCI).

Several values for one entry are separate records, joined by “and”; a condition that tells them apart may be missing. Equal entries are not always repeated. This is part of a sample that, as a whole, favours compounds with a hit. Of some 83,000 tested, about 20% had one in any assay.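 How to read the values: 0–100, growth inhibition (40 = 60% inhibited); 0, no net growth; -100 to 0, cell death (-40 = 40% of starting cells died; -100 = all dead).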 A number with no mark means an inactive call. Activity calls are given as the source filed them. The calls were made as follows: active = growth percent below 10; inactive = the rest.

In this test the test system is MDA-MB-468 breast. Description: NCI-60 one-dose screen, 48 h (100 = growth as untreated, 0 = no growth, -100 = all killed). To be noted: 10 µM unless noted.
For `CCCCC1COc2cccc3c2N1C=C/C3=C\C(=O)N(C)c1cccc(Cl)c1` (stereo unspecified), the growth is 84.4%. As for `CCn1c(SCCc2ccccc2)nnc1-c1nn(-c2ccc(Cl)cc2Cl)c(-c2ccc(Cl)cc2)c1C`, the figure is 45.9%; as for `CC1(C)C2CCC(O)(C(=O)O)C1C2` (stereo unspecified), 106%; as for `COc1ccc2[nH]cc(/C=C3/C(=O)Nc4ccc(F)cc43)c2c1`, 79.1%.

With `C[C@H]1[C@H](C)CC[C@]2(COC(=O)c3cccnc3)CC[C@]3(C)C(=CC[C@@H]4[C@@]5(C)CCCNC(C)(C)[C@@H]5CC[C@]43C)[C@H]12`, the growth is 42.5%. With `Cn1cnc([N+](=O)[O-])c1/C=C1\Oc2ccc(Br)cc2C1=O`, the growth was 80.9%. As for `CCOC(=O)c1c(Nc2ccccc2)nn2c(-c3ccc(Br)cc3)ccnc12`, the figure is 67.5%. Take `COc1ccc(/C=C2/CN(C(=O)c3ccc(C)cc3)C/C(=C\c3ccc(OC)cc3)C2=O)cc1`: the growth is 74.1%. Regarding `CCOC(=O)C(=Cc1ccc(Br)cc1)C(=O)OCC`, the growth was -73.3% (active). As for `Cn1cc(-c2nc3c(F)cc4[nH]ncc4c3c3c2CCCC3)c(C(F)(F)F)n1`, the figure is 33%; as for `COC(=O)c1nc(-c2ccc(C)cc2)oc1Sc1ccc(C)cc1`, 121%; as for `O=C(Nn1c2c(sc1=NC1CC1)C(=O)c1ccccc1C2=O)c1cc2ccc1CCc1ccc(cc1)CC2`, 32.4%. As for `O=C(Nc1cccc(Cl)c1)c1cc2ccccc2cc1O`, the growth is 55.4% and 17.8%. For `O=C1Nc2ccccc2/C1=C/c1cn(C[C@@H](O)Cn2c3ccccc3c(=O)c3ccccc32)c2ccccc12`, the growth was 79.6%. As for `Cc1ccc(O)c(Cc2ccccc2)c1`, the growth was 101%. As for `O=c1oc2ccc(-c3ccc(F)cc3F)cc2c(=O)n1-c1ccc(Br)cc1F`, the figure is 47.3%; as for `C=C(C)[C@@H]1CC[C@]2(C(=O)N3CCN(C)CC3)CC[C@]3(C)[C@H](CC[C@@H]4[C@@]5(C)CC[C@H](O)C(C)(C)[C@@H]5CC[C@]43C)[C@@H]12`, -67.3% (active).

`O=c1c(CNc2ccc(S(=O)(=O)Nc3ncccn3)cc2)coc2ccccc12`: the growth was 108%.

Take `CC(C)(O)c1cncc(-c2ccc3ncnc(N4CCc5cc(F)c(Cl)cc54)c3c2)c1`: the growth is -36% (active). Turning to `CCCCCCCCCCCCCCCCCCNC(=O)[C@H]1CSC(c2ccc(OC)cc2O)N1` (stereo partly specified), the growth was 115%.

As for `Cc1ccc(-c2nn(Cc3cn(-c4cc(C)nc5ccccc45)nn3)c3ncnc(N)c23)cc1`, the growth is 15.4%. For `NC(=S)N/N=C\c1nccc2c(C(F)(F)F)cccc12`, the growth is -64.8% (active).

Regarding `C=C(C)[C@@H]1CC[C@]2(C(=O)O)CC[C@]3(C)[C@H](CC[C@@H]4[C@@]5(C)C[C@@H](CC#Cc6ccc(C(C)=O)s6)[C@H](O)C(C)(C)[C@@H]5CC[C@]43C)[C@@H]12`, the growth is 63.4%. The figure for `CC1=C(/C=C/C(C)=C/C=C/C(C)=C/C(=O)O)C(C)(C)CCC1` is 99.9% and 110%; for `Cc1ccc(S(=O)(=O)N/N=C2\CC3CCC2C3)cc1` (stereo unspecified) it is 110%. `O=C(CCl)Oc1ccc(-c2ccccc2)c(Br)c1`: the growth was 97.5%.

Take `Cc1ccc(S(=O)(=O)OCCCOS(=O)(=O)c2ccc(C)cc2)cc1`: the growth is 100%. As for `C[C@H]1OC(=O)/C=C/[C@@H](O)[C@@H](O)CCCCCCCC[C@@H]1O`, the figure is 97.2%. With `Cc1cc(C(=O)Nc2ncc(Cc3cccc(C(F)(F)F)c3)s2)c2ccccc2n1`, the growth is 1.69% (active). On to `c1ccc2c(c1)Oc1ccccc1C2C1c2ccccc2Oc2ccccc21`, for which the growth was 107%.

Turning to `c1ccc2c(c1)CCCc1nnc3nc4ccccc4n3c1-2`, the growth is 29.9%. As for `COc1cc2c(-c3nc4cc(Cl)c(F)cc4s3)cc(=O)oc2c(C)c1OC`, the figure is -58.7% (active). As for `CCOC(=O)c1cc(C(=O)c2cc(OC)c(OC)c(OC)c2)n2ccccc12`, the figure is -7.14% (active). Regarding `O=C1[C@@H]2Cc3c([nH]c4ccccc34)[C@@H](c3ccc(Cl)cc3)N2C(=O)CN1C1CCN(Cc2c(F)cccc2F)CC1`, the growth is 40.3%. As to `CCC(c1ccc(OC)cc1)C(CC)c1ccc(O)c(CN2CCCC2)c1` (stereo unspecified), the growth is -45% (active). With `Cc1cc(NCCCCNc2ccnc3cc(Cl)ccc23)nc(Nc2ccc(C(=O)N3CCCCC3)cc2)n1`, the growth is -42.3% (active).
